Results on six compounds are retold here after ChEMBL document CHEMBL1961873, “Compounds: GSK PKIS; Assays: Nanosyn kinase panel” (2012).

SMILES strings stand for the structures.

The target in assay [1] is Mast/stem cell growth factor receptor Kit (Homo sapiens) (UniProt P10721). Particulars: at 1 µM.
Assay [2] relates to Mast/stem cell growth factor receptor Kit (Homo sapiens), P10721 [D816V]. Particulars: at 0.1 µM.
The test system is the same in assay [3]. To be noted: at 1 µM.
Assay [4] concerns Mast/stem cell growth factor receptor Kit (Homo sapiens), P10721 [T670I]. Particulars: at 0.1 µM.
Sequence of Mast/stem cell growth factor receptor Kit (Homo sapiens), P10721 [T670I] (P10721 whole entry T670I): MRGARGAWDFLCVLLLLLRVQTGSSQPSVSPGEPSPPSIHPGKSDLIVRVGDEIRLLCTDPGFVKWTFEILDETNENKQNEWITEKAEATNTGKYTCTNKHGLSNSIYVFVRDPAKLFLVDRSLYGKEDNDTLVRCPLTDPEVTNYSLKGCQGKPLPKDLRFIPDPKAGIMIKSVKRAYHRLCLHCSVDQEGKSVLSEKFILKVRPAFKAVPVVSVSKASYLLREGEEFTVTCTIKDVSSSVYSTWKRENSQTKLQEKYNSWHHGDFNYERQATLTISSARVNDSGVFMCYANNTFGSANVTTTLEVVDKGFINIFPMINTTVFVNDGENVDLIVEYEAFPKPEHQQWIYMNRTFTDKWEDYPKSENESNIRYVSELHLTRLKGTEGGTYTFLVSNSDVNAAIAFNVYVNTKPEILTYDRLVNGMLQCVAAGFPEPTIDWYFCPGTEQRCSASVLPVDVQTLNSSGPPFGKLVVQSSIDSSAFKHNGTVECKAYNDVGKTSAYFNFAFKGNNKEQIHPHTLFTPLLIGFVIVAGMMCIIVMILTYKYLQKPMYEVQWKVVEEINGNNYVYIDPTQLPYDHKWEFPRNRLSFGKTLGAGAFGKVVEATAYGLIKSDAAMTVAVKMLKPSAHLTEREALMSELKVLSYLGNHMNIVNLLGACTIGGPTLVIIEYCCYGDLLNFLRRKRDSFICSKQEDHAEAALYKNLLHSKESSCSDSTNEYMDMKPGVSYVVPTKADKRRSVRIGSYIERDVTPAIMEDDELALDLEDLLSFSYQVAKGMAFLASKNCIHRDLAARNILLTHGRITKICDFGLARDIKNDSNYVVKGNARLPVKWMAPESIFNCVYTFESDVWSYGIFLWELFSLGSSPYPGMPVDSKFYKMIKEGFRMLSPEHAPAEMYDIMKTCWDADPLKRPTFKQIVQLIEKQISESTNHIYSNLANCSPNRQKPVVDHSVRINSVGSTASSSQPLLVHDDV
The test system is the same in assay [5]. Particulars: at 1 µM.
Assay [6] deals with Mast/stem cell growth factor receptor Kit (Homo sapiens), P10721 [V560G]. To be noted: at 0.1 µM.
Sequence of Mast/stem cell growth factor receptor Kit (Homo sapiens), P10721 [V560G] (P10721 whole entry V560G): as the sequence (P10721 whole entry T670I) above, with V560G, I670T counted along it
Assay [7] has the same test system. Particulars: at 1 µM.
In assay [8] the target is Tyrosine-protein kinase Lck (Homo sapiens) (UniProt P06239). Particulars: at 0.1 µM.
Sequence of Tyrosine-protein kinase Lck (Homo sapiens) (P06239 2-509 limits assumed): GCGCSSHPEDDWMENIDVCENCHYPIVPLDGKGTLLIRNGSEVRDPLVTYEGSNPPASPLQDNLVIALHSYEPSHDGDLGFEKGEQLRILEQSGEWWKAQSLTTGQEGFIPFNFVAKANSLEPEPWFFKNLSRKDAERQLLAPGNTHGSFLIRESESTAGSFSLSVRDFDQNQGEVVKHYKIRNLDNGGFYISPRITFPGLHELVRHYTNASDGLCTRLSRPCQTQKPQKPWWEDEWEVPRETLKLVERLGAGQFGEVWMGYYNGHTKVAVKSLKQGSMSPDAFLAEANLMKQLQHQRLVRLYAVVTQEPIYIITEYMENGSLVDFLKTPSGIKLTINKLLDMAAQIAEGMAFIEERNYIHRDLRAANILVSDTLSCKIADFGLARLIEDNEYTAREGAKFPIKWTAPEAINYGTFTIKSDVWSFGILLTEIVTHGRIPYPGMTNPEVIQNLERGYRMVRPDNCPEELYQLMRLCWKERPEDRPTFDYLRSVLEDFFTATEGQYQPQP
Assay [9] has the same target. Particulars: at 1 µM.
The target in assay [10] is Leukocyte tyrosine kinase receptor (Homo sapiens) (UniProt P29376). Particulars: at 0.1 µM.
Sequence of Leukocyte tyrosine kinase receptor (Homo sapiens) (P29376 whole entry): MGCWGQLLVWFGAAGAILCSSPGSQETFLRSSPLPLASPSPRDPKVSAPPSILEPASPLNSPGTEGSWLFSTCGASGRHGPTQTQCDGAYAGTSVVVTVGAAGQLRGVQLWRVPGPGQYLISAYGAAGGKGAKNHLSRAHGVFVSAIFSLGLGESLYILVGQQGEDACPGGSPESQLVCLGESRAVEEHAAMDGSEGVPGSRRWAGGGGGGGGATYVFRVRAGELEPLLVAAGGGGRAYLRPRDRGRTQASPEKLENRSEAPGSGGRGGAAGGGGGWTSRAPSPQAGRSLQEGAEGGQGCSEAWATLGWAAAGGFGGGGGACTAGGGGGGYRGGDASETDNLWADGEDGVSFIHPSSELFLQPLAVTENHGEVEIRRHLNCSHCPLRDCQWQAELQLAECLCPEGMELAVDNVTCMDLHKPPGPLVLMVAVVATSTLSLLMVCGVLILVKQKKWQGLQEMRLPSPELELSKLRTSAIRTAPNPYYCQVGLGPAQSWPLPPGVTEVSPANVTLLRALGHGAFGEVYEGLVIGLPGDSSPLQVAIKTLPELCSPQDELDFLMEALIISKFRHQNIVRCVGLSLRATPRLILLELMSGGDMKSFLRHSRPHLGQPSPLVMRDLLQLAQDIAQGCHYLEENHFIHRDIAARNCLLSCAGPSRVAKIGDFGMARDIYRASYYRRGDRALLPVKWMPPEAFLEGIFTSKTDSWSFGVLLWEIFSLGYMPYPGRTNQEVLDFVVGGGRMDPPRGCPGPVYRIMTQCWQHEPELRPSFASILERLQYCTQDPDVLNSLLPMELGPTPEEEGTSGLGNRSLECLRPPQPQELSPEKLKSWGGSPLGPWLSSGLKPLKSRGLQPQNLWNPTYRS
The target is the same in assay [11]. Particulars: at 1 µM.
For assay [12], the target named is Tyrosine-protein kinase Lyn (Homo sapiens) (UniProt P07948). To be noted: at 0.1 µM.
Sequence of Tyrosine-protein kinase Lyn (Homo sapiens) (P07948 2-512 limits assumed): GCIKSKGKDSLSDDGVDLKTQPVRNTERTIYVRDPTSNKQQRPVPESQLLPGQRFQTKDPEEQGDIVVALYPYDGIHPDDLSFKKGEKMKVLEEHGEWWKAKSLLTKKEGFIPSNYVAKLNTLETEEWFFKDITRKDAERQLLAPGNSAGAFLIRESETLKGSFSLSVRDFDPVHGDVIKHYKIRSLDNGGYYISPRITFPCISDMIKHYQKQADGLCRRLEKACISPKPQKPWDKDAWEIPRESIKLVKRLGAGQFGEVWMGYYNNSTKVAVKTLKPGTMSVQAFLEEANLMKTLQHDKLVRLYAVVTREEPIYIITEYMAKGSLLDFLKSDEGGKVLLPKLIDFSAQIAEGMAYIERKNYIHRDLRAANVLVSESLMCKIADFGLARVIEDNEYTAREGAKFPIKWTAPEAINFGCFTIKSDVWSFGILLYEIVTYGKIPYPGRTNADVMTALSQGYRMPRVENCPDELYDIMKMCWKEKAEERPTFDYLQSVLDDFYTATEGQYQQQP
The target is the same in assay [13]. Particulars: at 1 µM.
The target is the same in assay [14]. Particulars: at 0.1 µM. This is another data set of the same source.
Assay [15] has the same target. Particulars: at 1 µM. The source holds these as a separate data set.
In assay [16] the target is T1, Tyrosine-protein kinase Mer (Homo sapiens) (UniProt Q12866).
T1 sequence (whole entry): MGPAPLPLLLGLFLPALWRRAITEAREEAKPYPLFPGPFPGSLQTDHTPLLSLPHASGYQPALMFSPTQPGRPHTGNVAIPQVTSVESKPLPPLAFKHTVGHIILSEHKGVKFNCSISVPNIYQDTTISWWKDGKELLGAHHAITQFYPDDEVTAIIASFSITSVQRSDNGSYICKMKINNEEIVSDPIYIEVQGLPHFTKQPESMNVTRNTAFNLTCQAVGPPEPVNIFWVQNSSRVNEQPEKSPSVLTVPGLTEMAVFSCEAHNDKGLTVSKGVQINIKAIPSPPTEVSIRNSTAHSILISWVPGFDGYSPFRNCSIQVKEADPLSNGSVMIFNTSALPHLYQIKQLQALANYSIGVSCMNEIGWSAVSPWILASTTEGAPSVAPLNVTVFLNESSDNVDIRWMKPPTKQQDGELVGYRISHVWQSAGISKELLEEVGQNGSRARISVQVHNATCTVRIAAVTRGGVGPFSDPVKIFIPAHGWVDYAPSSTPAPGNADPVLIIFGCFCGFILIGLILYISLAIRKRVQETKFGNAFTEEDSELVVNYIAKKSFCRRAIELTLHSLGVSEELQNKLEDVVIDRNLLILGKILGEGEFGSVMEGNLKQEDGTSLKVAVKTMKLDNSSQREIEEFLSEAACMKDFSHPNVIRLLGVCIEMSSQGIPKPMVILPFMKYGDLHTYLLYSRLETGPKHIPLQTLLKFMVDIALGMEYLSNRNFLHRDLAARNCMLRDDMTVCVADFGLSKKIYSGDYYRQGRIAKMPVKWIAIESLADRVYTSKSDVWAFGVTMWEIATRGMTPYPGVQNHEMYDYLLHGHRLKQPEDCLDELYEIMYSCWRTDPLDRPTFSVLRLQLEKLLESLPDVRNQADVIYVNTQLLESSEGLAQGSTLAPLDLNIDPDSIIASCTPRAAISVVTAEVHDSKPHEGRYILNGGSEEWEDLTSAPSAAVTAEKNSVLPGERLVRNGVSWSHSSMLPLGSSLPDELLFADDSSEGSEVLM
Particulars: at 0.1 µM.

The target in assay [17] is T1, Tyrosine-protein kinase Mer (Homo sapiens). Particulars: at 1 µM.
The target of assay [18] is Hepatocyte growth factor receptor (Homo sapiens) (UniProt P08581). To be noted: at 0.1 µM.
Sequence of Hepatocyte growth factor receptor (Homo sapiens) (P08581 whole entry): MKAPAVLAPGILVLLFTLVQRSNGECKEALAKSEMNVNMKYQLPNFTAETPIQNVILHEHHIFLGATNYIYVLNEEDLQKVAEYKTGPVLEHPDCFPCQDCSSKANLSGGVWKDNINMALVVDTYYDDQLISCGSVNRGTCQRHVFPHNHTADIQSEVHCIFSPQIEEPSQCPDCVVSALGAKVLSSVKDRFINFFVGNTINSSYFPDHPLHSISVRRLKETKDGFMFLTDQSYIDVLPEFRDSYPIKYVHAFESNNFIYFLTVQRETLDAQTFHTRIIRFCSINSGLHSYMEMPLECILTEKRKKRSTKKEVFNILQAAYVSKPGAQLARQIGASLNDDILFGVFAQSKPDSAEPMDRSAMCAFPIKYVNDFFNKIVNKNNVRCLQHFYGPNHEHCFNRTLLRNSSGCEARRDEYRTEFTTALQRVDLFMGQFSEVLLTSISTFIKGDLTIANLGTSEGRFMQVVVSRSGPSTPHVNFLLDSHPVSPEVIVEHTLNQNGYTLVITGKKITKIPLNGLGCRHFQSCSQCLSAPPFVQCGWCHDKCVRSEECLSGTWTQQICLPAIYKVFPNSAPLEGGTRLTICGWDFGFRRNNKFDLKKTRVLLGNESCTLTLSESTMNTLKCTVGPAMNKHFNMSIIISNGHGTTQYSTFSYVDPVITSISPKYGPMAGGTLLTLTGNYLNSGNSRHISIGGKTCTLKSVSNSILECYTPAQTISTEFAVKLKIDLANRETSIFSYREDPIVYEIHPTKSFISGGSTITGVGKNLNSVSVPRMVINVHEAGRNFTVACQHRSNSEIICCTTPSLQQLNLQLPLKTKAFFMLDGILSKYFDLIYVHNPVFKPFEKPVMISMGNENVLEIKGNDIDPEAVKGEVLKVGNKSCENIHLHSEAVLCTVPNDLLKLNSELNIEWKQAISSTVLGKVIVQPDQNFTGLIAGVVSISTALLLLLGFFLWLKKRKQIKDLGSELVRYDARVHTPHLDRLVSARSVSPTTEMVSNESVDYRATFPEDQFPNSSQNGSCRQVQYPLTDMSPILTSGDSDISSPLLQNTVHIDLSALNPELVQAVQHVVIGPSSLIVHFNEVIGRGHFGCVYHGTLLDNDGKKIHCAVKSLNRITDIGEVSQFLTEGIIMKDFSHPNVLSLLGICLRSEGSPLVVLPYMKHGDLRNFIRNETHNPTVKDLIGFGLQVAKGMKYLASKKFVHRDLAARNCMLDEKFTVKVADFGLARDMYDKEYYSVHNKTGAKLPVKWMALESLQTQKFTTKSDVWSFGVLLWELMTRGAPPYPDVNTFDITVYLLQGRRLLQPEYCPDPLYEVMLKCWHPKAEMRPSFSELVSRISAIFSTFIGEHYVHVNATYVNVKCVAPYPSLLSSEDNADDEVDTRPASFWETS
The target is the same in assay [19]. To be noted: at 1 µM.
Assay [20] has as its target T2, Muscle, skeletal receptor tyrosine-protein kinase (Homo sapiens) (UniProt O15146).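 Note: values are mean inhibition of MuSK from the GSK PKIS kinase screening panel.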
T2 sequence (whole entry): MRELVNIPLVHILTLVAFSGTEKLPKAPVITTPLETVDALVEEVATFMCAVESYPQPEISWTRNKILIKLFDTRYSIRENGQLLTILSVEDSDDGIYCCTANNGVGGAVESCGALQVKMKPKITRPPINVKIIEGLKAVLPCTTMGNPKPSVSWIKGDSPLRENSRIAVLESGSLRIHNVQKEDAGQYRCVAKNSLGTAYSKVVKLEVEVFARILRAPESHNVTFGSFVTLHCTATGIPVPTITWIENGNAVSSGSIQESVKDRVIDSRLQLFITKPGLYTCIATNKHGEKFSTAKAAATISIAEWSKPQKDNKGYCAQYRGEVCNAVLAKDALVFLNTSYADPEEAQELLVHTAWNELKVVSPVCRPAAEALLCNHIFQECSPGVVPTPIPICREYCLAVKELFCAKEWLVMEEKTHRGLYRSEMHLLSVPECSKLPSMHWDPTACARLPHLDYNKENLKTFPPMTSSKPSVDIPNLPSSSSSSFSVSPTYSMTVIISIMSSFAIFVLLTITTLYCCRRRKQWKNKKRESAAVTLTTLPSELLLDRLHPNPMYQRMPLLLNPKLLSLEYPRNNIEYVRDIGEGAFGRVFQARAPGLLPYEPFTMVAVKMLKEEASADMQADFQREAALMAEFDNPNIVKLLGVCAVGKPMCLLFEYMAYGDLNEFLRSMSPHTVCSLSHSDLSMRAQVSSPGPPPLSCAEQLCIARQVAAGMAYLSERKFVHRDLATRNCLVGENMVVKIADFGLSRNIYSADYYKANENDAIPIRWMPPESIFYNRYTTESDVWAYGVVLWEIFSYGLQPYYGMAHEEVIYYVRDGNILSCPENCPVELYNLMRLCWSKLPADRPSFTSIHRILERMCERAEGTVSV
To be noted: at 0.1 µM.

Sequence of Mast/stem cell growth factor receptor Kit (Homo sapiens) (P10721 whole entry): as the sequence (P10721 whole entry T670I) above, with I670T counted along it
Sequence of Mast/stem cell growth factor receptor Kit (Homo sapiens), P10721 [D816V] (P10721 whole entry D816V): as the sequence (P10721 whole entry T670I) above, with I670T, D816V counted along it

A word on the inhibition: it is the change of the read-out against control, counted positive when it falls. Consider `COc1ccc(-c2ccc3c(NC(=O)C4CC4)n[nH]c3n2)cc1`, for which the inhibition in assay [1] stood at 6.98%; in assay [2], 3.21%; in [3], 2.92%; in assay [4] it was 0.56%; in [5], 3.21%; in assay [6] it was 4.61%. Also, the inhibition in assay [7] is 2.87%; in assay [8], -0.02%; in assay [9], 3.64%; in [10], 1.94%; in assay [11] it was 1.49%; in [12] it was 1.25%. Moreover, the inhibition was determined as 5.43% in assay [13]; 0.89% in [14]; 5.03% in assay [15]; 0.16% in assay [16]; 3.67% in [17]; 1.87% in assay [18]. Further, the figures for the inhibition in assay [19] and in assay [20] were 7.43% and 0.33%, respectively.
As for `COc1ccc(C2=C(N3CCc4ccccc43)C(=O)NC2=O)cc1`, the inhibition stood at 15.1% in assay [1]; 3.56% in assay [2]; 3.25% in assay [3]; 6.38% in [4]; 5.55% in assay [5]; 3.19% in assay [6]. Moreover, the inhibition in assay [7] was 4.55%; in assay [8] it was 4.42%; in assay [9] it was 4.16%; in [10] it was 5.23%; in assay [11], 5.38%; in assay [12], 6.92%. Further, the inhibition in [13] came to 6.95%; in assay [14], 5.2%; in [15], 5.98%; in [16] it was 1.96%; in assay [17] it was 1.78%; in assay [18], 6.5%. Moreover, the inhibition stood at 7.87% in assay [19] and 2.97% in assay [20].
On to `c1ccc(-c2n[nH]cc2-c2ccnc(-c3ccc(OCCN4CCOCC4)cc3)c2)nc1`, for which the inhibition in [1] is 2.31%; in assay [2], -0.77%; in assay [3] it was 8.41%; in [4], -3%; in [5], -2.32%; in [6], 7.8%. The inhibition was 10.4% in assay [7]; 1.7% in [8]; 9.5% in assay [9]; -0.05% in [10]; -0.95% in assay [11]; 1.31% in assay [12]. Also, the inhibition is 10.2% in assay [13]; 1.54% in assay [14]; 7.34% in [15]; 5.12% in assay [16]; 5.39% in assay [17]; 7.49% in assay [18]. Further, the results for the inhibition in assay [19] and in assay [20] were 5.59% and 6.97%, respectively.
As for `O=C1Nc2ccccc2/C1=C/Nc1ccc(-n2cncn2)cc1`, the inhibition was 75.9% in assay [1]; 4.37% in [2]; 8.01% in assay [3]; 8.82% in assay [4]; 47.4% in [5]; -2.32% in assay [6]. For the same compound, the inhibition in assay [7] was found to be 10.2%; in assay [8], 3.98%; in assay [9] it was 9.02%; in [10], 3.3%; in assay [11] it was 7.47%; in [12], 6.77%. In addition, the inhibition was 21.6% in assay [13]; 4.42% in assay [14]; 17.3% in assay [15]; 1.28% in assay [16]; 5.61% in assay [17]; 5.14% in assay [18]. For the same compound, the inhibition in assay [19] worked out at 13.6%; in assay [20], 3.92%.
For the compound `Fc1ccc(-c2ncn(C3CCNCC3)c2-c2ccnc(Oc3ccc(Oc4ccccc4)cc3)n2)cc1`, the inhibition was 6.51% in assay [1]; 2.38% in [2]; 2.59% in assay [3]; 1.59% in [4]; 1.82% in assay [5]; -2.65% in assay [6]. Further, the inhibition in assay [7] was -3.42%; in assay [8], 4.01%; in assay [9], 4.76%; in assay [10], 3.78%; in assay [11] it was 4.33%; in assay [12], 3.46%. The inhibition in assay [13] is 5.25%; in assay [14] it was 1.56%; in [15], 2.92%; in assay [16] it was 1.43%; in assay [17], 10.6%; in assay [18], 9.38%. The inhibition in assay [19] was found to be 0.02%; in assay [20], 2.43%.
As to `Fc1ccc(-c2ncn(CCCN3CCOCC3)c2-c2ccncc2)cc1`, the inhibition in assay [1] was -0.81%; in assay [2] it was 0.65%; in assay [3], -1.66%; in assay [4], -0.29%; in [5] it was -2.16%; in assay [6] it was 2.57%. In addition, the inhibition in [7] is 0.03%; in [8] it was 0.17%; in assay [9] it was 3.45%; in assay [10], 0.08%; in [11], -2.09%; in [12], -0.59%. Also, the inhibition in assay [13] is -0.14%; in assay [14], -1%; in [15], -0.37%; in assay [16] it was 0.24%; in [17] it was -0.01%; in [18] it was 3.89%. Further, the results for the inhibition in [19] and in [20] were -1.62% and -0.13%, respectively.
